# Test results: PubChem BioAssay AID1508602 (The Scripps Research Institute Molecular Screening Center, 2020)
# Where “and” joins values, the source holds several entries; their conditions need not be identical. Equal entries are not always repeated. The campaign covered roughly 650,000 compounds. About 6,800 (1%) were called active. Cut-off read from the data, not from the text of the source: active = activation above about 4.9%; inactive = the rest. The list comes from a sample in which actives are over-represented; it also holds similar structures and randomly drawn compounds. A structure can be active in one record and inactive in another.
# Target: G-protein coupled receptor 151 (Homo sapiens) (UniProt Q8TDV0)
# Sequence (Q8TDV0 whole entry, looked up): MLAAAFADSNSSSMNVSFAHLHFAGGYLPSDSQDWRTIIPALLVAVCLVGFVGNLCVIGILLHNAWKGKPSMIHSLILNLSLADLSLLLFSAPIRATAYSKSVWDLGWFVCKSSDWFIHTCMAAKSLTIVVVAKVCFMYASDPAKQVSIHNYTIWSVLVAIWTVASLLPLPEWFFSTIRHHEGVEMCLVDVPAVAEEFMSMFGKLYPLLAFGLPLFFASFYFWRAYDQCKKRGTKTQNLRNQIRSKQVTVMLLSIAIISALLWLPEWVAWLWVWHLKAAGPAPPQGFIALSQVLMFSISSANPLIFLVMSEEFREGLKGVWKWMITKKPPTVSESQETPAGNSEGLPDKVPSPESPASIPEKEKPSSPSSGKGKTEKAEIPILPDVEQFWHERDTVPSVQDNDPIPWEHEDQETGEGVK
# Assay: activators of human GPR151, primary screen, cell-based, PathHunter beta-arrestin, luminescence (AID 1508602);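 note: 0% = median of compound wells and 100% = cells with positive control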
# Conditions: PathHunter beta-arrestin GPR151 cells, at 11.2 µM, stronger effect = higher value
row,Structure (SMILES),activation
1,OCCn1c(SCCSc2nc3ccccc3n2CCO)nc2ccccc21,-0.408% (inactive)
2,CC(=O)c1ccc(C(=O)NCC2Cc3cc(Cl)cc(-c4ccncc4)c3O2)s1 (stereo not given),1.35% (inactive)
3,O=C(Nc1ccc2[nH]ncc2c1)N1CCCNCC1,5.34% (active)
4,COc1cc(OC)c(OC)cc1/C=N/N=C1\NC(=O)C(CC(=O)O)S1 (stereo not given),0.825% (inactive)
5,Cn1ncc2c(NNC(=O)c3ccc(C(C)(C)C)cc3)ncnc21,1.02% (inactive)
6,COc1ccc(CCNc2nc(-c3ccccc3)nc3c2ncn3C2CCCCC2)cc1,0.405% (inactive)
7,O=C1/C(=C\c2cccs2)SC(=S)N1Cc1ccco1,-0.646% (inactive)
8,Cn1c2ccccc2c2nnc(SCCCCC(=O)Nc3cccc4ccccc34)nc21,-1.31% (inactive)
9,O=C(O)CC(NC(=O)c1ccccc1)c1ccc(F)cc1 (stereo not given),-0.457% (inactive)
10,Cc1sc(NC(=O)CN(C(=O)CCc2ccccc2)C2CCCC2)c(C(N)=O)c1C,0.0057% (inactive)
11,CC1=C(C(N)=O)C(c2ccc(F)cc2)n2nc(CCCO)nc2N1 (stereo not given),0.25% (inactive)
12,COCCn1c(C)cc(C(=O)CSc2nnc3scc(-c4ccc(C)cc4)n23)c1C,1.12% (inactive)
13,COc1ccc(CN2CCOc3ccc(C(C)(O)CN(C)C)cc3C2)c(Cl)c1OC (stereo not given),-0.16% (inactive)
14,CCN(CC)c1nc(Nc2ccccc2)nc(Nc2ccccc2)n1,6.59% (active)
15,Cc1ccc(-c2nc(CCNC(=O)c3cccs3)cs2)cc1,-1.14% (inactive)
16,CC1Cc2ccccc2N1S(=O)(=O)c1nnc(NC(=O)c2ccc(F)cc2)s1 (stereo not given),-0.611% (inactive)
17,Nc1nnc(SCC(=O)OCC(=O)NCc2ccccc2)s1,-1.05% (inactive)
18,Cc1cccc(Nc2nnc(SCC(=O)N3CCCC3=O)s2)c1C,-1.1% (inactive)
19,CCOc1ccc(S(=O)(=O)c2c[nH]c3cc(OC)c(OC)cc3c2=O)cc1,0.157% (inactive)
20,O=C(Nc1cccc(NC(=O)c2cccc(Cl)c2Cl)c1)c1ccco1,-0.952% (inactive)
21,O=C(CN1CCOCC1)Nc1ncc(Cc2cc(Cl)cc(Cl)c2)s1,-0.516% (inactive)
22,CCOC(=O)N1CCC(N2CCC(CO)(CCOc3ccccc3)CC2)CC1,0.442% (inactive)
23,CCCN1C(=O)c2ccc(C(=O)Nc3ccc(O)cc3C(=O)O)cc2C1=O,-4.67% (inactive)

row,Structure (SMILES),activation
1,COc1ccc([N+](=O)[O-])cc1NC(=O)c1cccc(Cl)c1Cl,-1.48% (inactive)
2,COc1ccc(CCNC(=O)c2ccccc2C(=O)O)cc1OC,-1.14% (inactive)
3,CCOc1ccc(NC(=O)CN2CCN(CC(N)=O)CC2)cc1,0.536% (inactive)
4,O=C(Nc1ccc2oc(-c3ccc(F)cc3)nc2c1)c1ccc([N+](=O)[O-])cc1,0.435% (inactive)
5,Cc1ccc(C(C)C)c(OCCCn2ccnc2)c1,4.92% (active)
6,CCOC(=O)c1ccc(NC(=O)CSc2nc(NCc3ccc(Cl)cc3)c3ccccc3n2)cc1,-0.895% (inactive)
7,Cc1csc(Nc2ncnc(N)c2[N+](=O)[O-])n1,-0.642% (inactive)
8,CCOC(=O)c1ccc2nc(NC(=O)CSc3nc4ccccc4[nH]3)sc2c1,7.06% (active)
9,COc1ccc2c(Cl)c(C(=O)Nc3ccc(N(C)C(C)=O)cc3)sc2c1,0.165% (inactive)
10,Nc1nc(NC(=O)/C=C/c2ccc(F)cc2)nn1-c1ccccc1,10.7% (active)
11,CSc1ncc(C(=O)NCCc2c[nH]c3ccccc23)c(C)n1,4.98% (active)
12,COc1ccc(Cn2cc[nH]c(=O)c2=O)cc1,-0.548% (inactive)
13,CC(C)CCn1nnnc1CN1CCN(c2ccccc2F)CC1,-0.0283% (inactive)
14,CCN1C(=O)C(=Cc2ccc(N3CCCC3)cc2C)C(=O)N(CC)C1=S,2.62% (inactive)
15,CCN(CC)c1nc(Nc2ccccc2)nc(Nc2ccc(NC(C)=O)cc2)n1,-0.926% (inactive)
16,COc1ccc(N2C(=O)C(Cl)=C(Nc3ccc(C)cc3)C2=O)cc1,5.51% (active)
17,COc1cc(CN2CCN(C3CCCC3)C(CCO)C2)cc(OC)c1OC (stereo not given),-0.445% (inactive)
18,CC(C)n1nccc1-c1nnc(NC(=O)Cc2ccc(F)cc2)o1,3.52% (inactive)
19,Cn1ncc2c(NNC(=O)Cc3cccc4ccccc34)ncnc21,6.03% (active)
20,COc1cc(/C=C2/NC(=O)N(Cc3ccc(Br)cc3)C2=O)ccc1O,-0.481% (inactive)
21,COc1nc(Nc2ccccc2)nc(-c2csc3ccccc23)n1,-0.667% (inactive)
22,Cc1ccccc1Nc1nnc(SCC(=O)N(C)C)s1,-2.99% (inactive)
23,COc1ccc(CCNc2cc(C)nc(Nc3cccc(N(C)C)c3)n2)cc1,8.12% (active)

row,Structure (SMILES),activation
1,O=C(Nc1ccccc1)c1ccc2nc(Br)sc2c1,-4.09% (inactive)
2,Cc1cccc2c(C(=O)N3CCOCC3)cc(-c3ccccc3)nc12,0.152% (inactive)
3,Cc1cc(CN(C)Cc2ccc(OCC(O)CN(C)Cc3ccccc3)cc2)n[nH]1 (stereo not given),5.48% (active)
4,O=C(C1CCCN1S(=O)(=O)c1ccc(Cl)cc1)N1CCCc2ccccc21 (stereo not given),-1.26% (inactive)
5,C=CCN1C(=O)/C(=C\c2cc(Br)ccc2OCC)C(=O)NC1=S,0.0155% (inactive)
6,CCOc1ccc(NC(=O)N(CC(C)C)CC(C)C)cc1,-1.58% (inactive)
7,O=C(Nc1ccc(NC(=O)c2cccc3c(Br)cccc23)cc1)c1ccco1,34.7% (active)
8,Cc1ccc(C2=N/C(=C\c3cccc(Cl)c3)C(=O)O2)cc1,-1.7% (inactive)
9,Cc1cc(C)c(/C=C2\C(=O)Nc3ccccc32)[nH]1,-2.18% (inactive) and 5.18% (active)
10,Cc1ccc(C(=O)Nc2ccc(O)c(-c3nc4ccccc4o3)c2)cc1,1.96% (inactive)
11,CCOc1ccc(CN2CCN(Cc3ccc(C)o3)C(CCO)C2)cc1CO (stereo not given),1.78% (inactive)
12,Cc1cc(CN(C)Cc2nc(NCC3CCCO3)c3ccc(Cl)cc3n2)on1 (stereo not given),-0.552% (inactive)
13,COc1cc(C2C3=C(CC(C)(C)CC3=O)Nc3ccc4ncccc4c32)ccc1OC(C)=O (stereo not given),-0.317% (inactive)
14,CCCCc1ccc(-c2nc(C=Nc3ccc(C(C)=O)cc3)c(O)o2)cc1,-0.204% (inactive)
15,COC(=O)C(C)CN1CCN(Cc2ccc3c(c2)OCO3)CC1 (stereo not given),-1.4% (inactive)
16,COc1ccc(N/C=C(/C#N)c2nc(-c3ccc(F)cc3)cs2)c(OC)c1,1.79% (inactive)
17,COCCNC(=S)N1CCN(c2ncccn2)CC1,-1.93% (inactive)
18,CC1=C(C(=O)OCCc2ccccc2)C(c2ccc(Br)cc2)NC(=O)N1 (stereo not given),-1.85% (inactive)
19,CCOc1ccc(C(=O)Nc2ccc(C(=O)OC)cc2)cc1[N+](=O)[O-],1.51% (inactive)
20,FC(F)(F)c1ccc(Cn2cnc3c(NCc4cccc(C(F)(F)F)c4)nc(Nc4ccc(N5CCOCC5)cc4)nc32)cc1,5.04% (active)
21,COc1ccc(C(=O)NNC(=O)c2ccccc2[N+](=O)[O-])cc1OC,-0.216% (inactive)
22,Cc1ccc(OCCN2CCNCC2)c(Cl)c1,0.0124% (inactive)
23,COc1ccccc1-c1cc(N)n(S(=O)(=O)c2ccccc2)n1,-0.0893% (inactive)

row,Structure (SMILES),activation
1,COc1ccc(NC(=O)CN(c2cc(OC)ccc2OC)S(C)(=O)=O)c(OC)c1,0.777% (inactive)
2,O=C(Cn1c(=O)n(Cc2ccc(F)cc2)c(=O)c2cccnc21)Nc1ccccc1F,0.571% (inactive)
3,Cc1ccc(C)c(CN2CCC(n3nccc3NC(=O)C(C)(C)C)CC2)c1,5.02% (active)
4,COc1ccc(CCNc2cc(C)nc3ncnn23)cc1,-0.69% (inactive)
5,O=C(/C=C/c1ccccc1)c1ccccc1O,5.61% (active)
6,CCc1cc2cc(OC)ccc2nc1SCC(=O)Nc1nccs1,0.182% (inactive)
7,CC(Oc1cccc(Cl)c1)C(=O)O/N=C(\N)c1ccncc1 (stereo not given),-0.652% (inactive)
8,O=[N+]([O-])c1ccc(S(=O)(=O)NCCc2ccccc2)cc1,0.345% (inactive)
9,CCCCC(CCCC)=N/N=C1\NC(=O)C(CC(=O)O)S1 (stereo not given),-1.58% (inactive)
10,O=C(CC12CC3CC(CC(C3)C1)C2)Nc1ccc2c(c1)COC2=O,-1.36% (inactive) and 1.16% (inactive)
11,c1ccc(N2CCN(c3ccccn3)CC2)nc1,-0.177% (inactive)
12,CCCCOC(=O)c1ccc(NC(=O)C2C3C=CC(O3)C2C(=O)O)cc1 (stereo not given),-1.25% (inactive)
13,CCOC(=O)C(=O)NCC1COc2ccccc2O1 (stereo not given),0.866% (inactive)
14,COc1ccc(-c2c(C)oc3cc(OC)ccc3c2=O)cc1,0.167% (inactive)
15,O=C(Nc1ccncc1NC(=O)c1ccco1)c1ccco1,0.598% (inactive)
16,C=CSC1=C(C#N)C(c2cccc3ccccc23)CC(=O)N1 (stereo not given),0.0614% (inactive)
17,Cc1ccc(C(=O)N/N=C\c2ccccc2O)cn1,-0.843% (inactive)
18,COc1cc(OC)cc(C(=O)Nc2ccc3c4c(cccc24)CC3)c1,16.6% (active)
19,CCN1CCN(C(=O)C(C)Oc2ccc(Cl)cc2Cl)CC1 (stereo not given),-0.795% (inactive)
20,O=C(/C=C/c1ccccc1)c1ccc(O[C@@H]2O[C@H](CO)[C@@H](O)[C@H](O)[C@H]2O)cc1O,0.684% (inactive)
21,CCOC(=O)c1c(NC(=O)CSc2nnc(CNC(=O)Cc3ccc(OC)cc3)n2-c2ccc(F)cc2)sc2c1CCCC2,-0.665% (inactive)
